Experimental data from PubChem BioAssay AID1159580 (chemical genetic matrix, 2015).
Screen size: about 5,500 compounds; about 2,000 (36%) were called active. Not shown: some 18% with an inconclusive outcome. No stated cut-off is given here; in the data, active means normalized growth mostly below about 0.91 (no sharp cut-off); inconclusive means no clear call, values can overlap the other calls; inactive means mostly above about 0.92. The list shows a part of the results.

Test: chemical genetic growth profiling, strain panel (AID 1159580);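 further: tested at 20 µM; growth read once vehicle control cultures reached saturation at 30 °C; 1 = growth at the plate median or of vehicle wells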
Settings: growth OD

Measured: normalized growth

CCOc1ccc(NC(C)=O)cc1
inactive: S. cerevisiae deletion strains, locus YJR075W, strain HOC1, stronger effect = lower value 1.02 | S. cerevisiae deletion strains, locus YKL009W, strain mrt4, stronger effect = lower value 0.978 | S. cerevisiae deletion strains, locus YKL068W, stronger effect = lower value 0.976 | S. cerevisiae deletion strains, locus YKL085W, strain MDH1 (second series), stronger effect = lower value 0.985 | S. cerevisiae deletion strains, locus YKL085W, strain MDH1, stronger effect = lower value 0.985 | S. cerevisiae deletion strains, locus YKL160W, strain elf1, stronger effect = lower value 1.02 | S. cerevisiae deletion strains, locus YKL190W, strain CNB1, stronger effect = lower value 0.994 | S. cerevisiae deletion strains, locus YKR001C, strain vps1, stronger effect = lower value 0.98 | S. cerevisiae deletion strains, locus YKR026C, strain gcn3, stronger effect = lower value 1.01 | S. cerevisiae deletion strains, locus YKR091W, strain srl3, stronger effect = lower value 1.01 | S. cerevisiae deletion strains, locus YLL001W, strain dnm1, stronger effect = lower value 1.01 | S. cerevisiae deletion strains, locus YLL026W, stronger effect = lower value 1.01 | S. cerevisiae deletion strains, locus YLL041C, strain sdh2, stronger effect = lower value 1.02 | S. cerevisiae deletion strains, locus YLR027C, strain aat2, stronger effect = lower value 1.01 | S. cerevisiae deletion strains, locus YLR039C, strain RIC1, stronger effect = lower value 1.01 | S. cerevisiae deletion strains, locus YLR058C, strain SHM2, stronger effect = lower value 0.994 | S. cerevisiae deletion strains, locus YLR102C, strain apc9, stronger effect = lower value 0.976 | S. cerevisiae deletion strains, locus YLR113W, strain HOG1, stronger effect = lower value 0.997 | S. cerevisiae deletion strains, locus YLR221C, strain rsa3, stronger effect = lower value 0.999 | S. cerevisiae deletion strains, locus YLR258W, strain gsy2, stronger effect = lower value 1.02 | S. cerevisiae deletion strains, locus YLR262C, strain YPT6 (second series), stronger effect = lower value 1.03 | S. cerevisiae deletion strains, locus YLR262C, strain YPT6, stronger effect = lower value 0.999 | S. cerevisiae deletion strains, locus YLR268W, strain sec22, stronger effect = lower value 1.01 | S. cerevisiae deletion strains, locus YLR320W, strain mms22, stronger effect = lower value 1 | S. cerevisiae deletion strains, locus YLR330W, strain CHS5, stronger effect = lower value 0.993 | S. cerevisiae deletion strains, locus YLR342W, strain FKS1 (second series), stronger effect = lower value 0.957 | S. cerevisiae deletion strains, locus YLR342W, strain FKS1, stronger effect = lower value 1.03 | S. cerevisiae deletion strains, locus YLR357W, strain rsc2, stronger effect = lower value 1.01 | S. cerevisiae deletion strains, locus YLR370C, strain arc18, stronger effect = lower value 1.01 | S. cerevisiae deletion strains, locus YLR371W, strain rom2, stronger effect = lower value 0.962 | S. cerevisiae deletion strains, locus YLR384C, strain iki3, stronger effect = lower value 1.02 | S. cerevisiae deletion strains, locus YLR418C, strain cdc73, stronger effect = lower value 1 | S. cerevisiae deletion strains, locus YML016C, strain PPZ1, stronger effect = lower value 0.996 | S. cerevisiae deletion strains, locus YML032C, strain rad52, stronger effect = lower value 0.994 | S. cerevisiae deletion strains, locus YML120C, strain ndi1, stronger effect = lower value 1.02 | S. cerevisiae deletion strains, locus YML124C, strain tub3, stronger effect = lower value 0.99 | S. cerevisiae deletion strains, locus YMR058W, strain fet3, stronger effect = lower value 1.01 | S. cerevisiae deletion strains, locus YMR078C, strain ctf18, stronger effect = lower value 0.991 | S. cerevisiae deletion strains, locus YMR125W, strain sto1, stronger effect = lower value 1.02 | S. cerevisiae deletion strains, locus YMR129W, stronger effect = lower value 1.01 | S. cerevisiae deletion strains, locus YMR205C, strain PFK2, stronger effect = lower value 1.03 | S. cerevisiae deletion strains, locus YMR223W, strain ubp8, stronger effect = lower value 0.988 | S. cerevisiae deletion strains, locus YMR231W, strain pep5, stronger effect = lower value 1.01 | S. cerevisiae deletion strains, locus YMR263W, strain SAP30, stronger effect = lower value 1.01 | S. cerevisiae deletion strains, locus YMR307W, strain GAS1, stronger effect = lower value 0.978 | S. cerevisiae deletion strains, locus YNL067W, strain RPL9B, stronger effect = lower value 1.03 | S. cerevisiae deletion strains, locus YNL071W, strain lat1, stronger effect = lower value 1.01 | S. cerevisiae deletion strains, locus YNL128W, strain TEP1, stronger effect = lower value 1.02 | S. cerevisiae deletion strains, locus YNL153C, strain GIM3, stronger effect = lower value 1.01 | S. cerevisiae deletion strains, locus YNL183C, strain NPR1, stronger effect = lower value 0.995 | S. cerevisiae deletion strains, locus YNL209W, strain ssb2, stronger effect = lower value 1.02 | S. cerevisiae deletion strains, locus YNL233W, strain BNI4, stronger effect = lower value 1.01 | S. cerevisiae deletion strains, locus YNL248C, strain rpa49, stronger effect = lower value 1.02 | S. cerevisiae deletion strains, locus YNL250W, strain rad50, stronger effect = lower value 0.991 | S. cerevisiae deletion strains, locus YNL271C, strain bni1, stronger effect = lower value 0.972 | S. cerevisiae deletion strains, locus YNL298W, strain CLA4, stronger effect = lower value 0.989 | S. cerevisiae deletion strains, locus YNL307C, strain MCK1, stronger effect = lower value 0.991 | S. cerevisiae deletion strains, locus YNL322C, strain KRE1 (second series), stronger effect = lower value 1.01 | S. cerevisiae deletion strains, locus YNL322C, strain KRE1, stronger effect = lower value 1 | S. cerevisiae deletion strains, locus YNR049C, strain mso1, stronger effect = lower value 1.02 | S. cerevisiae deletion strains, locus YNR052C, strain pop2, stronger effect = lower value 0.987 | S. cerevisiae deletion strains, locus YOL006C, strain TOP1, stronger effect = lower value 1.15 | S. cerevisiae deletion strains, locus YOL012C, strain htz1 1.55 | S. cerevisiae deletion strains, locus YOL147C, strain pex11, stronger effect = lower value 0.993 | S. cerevisiae deletion strains, locus YOR001W, strain rrp6, stronger effect = lower value 1.02 | S. cerevisiae deletion strains, locus YOR061W, strain CKA2, stronger effect = lower value 0.996 | S. cerevisiae deletion strains, locus YOR069W, strain VPS5, stronger effect = lower value 1.07 | S. cerevisiae deletion strains, locus YOR070C, strain gyp1, stronger effect = lower value 1.02 | S. cerevisiae deletion strains, locus YOR080W, strain dia2, stronger effect = lower value 1.02 | S. cerevisiae deletion strains, locus YOR083W, strain WHI5, stronger effect = lower value 1.02 | S. cerevisiae deletion strains, locus YOR106W, strain vam3, stronger effect = lower value 1.01 | S. cerevisiae deletion strains, locus YOR136W, strain idh2, stronger effect = lower value 0.996 | S. cerevisiae deletion strains, locus YOR144C, strain elg1, stronger effect = lower value 0.997 | S. cerevisiae deletion strains, locus YOR184W, strain ser1, stronger effect = lower value 0.973 | S. cerevisiae deletion strains, locus YOR231W, strain MKK1, stronger effect = lower value 0.978 | S. cerevisiae deletion strains, locus YOR265W, strain rbl2, stronger effect = lower value 1.01 | S. cerevisiae deletion strains, locus YOR270C, strain vph1, stronger effect = lower value 1.02 | S. cerevisiae deletion strains, locus YOR290C, strain snf2, stronger effect = lower value 1.01 | S. cerevisiae deletion strains, locus YOR316C, strain cot1, stronger effect = lower value 0.983 | S. cerevisiae deletion strains, locus YPL051W, strain arl3, stronger effect = lower value 1 | S. cerevisiae deletion strains, locus YPL055C, strain LGE1, stronger effect = lower value 1.05 | S. cerevisiae deletion strains, locus YPL078C, strain atp4, stronger effect = lower value 1.01 | S. cerevisiae deletion strains, locus YPL106C, strain sse1, stronger effect = lower value 1.02 | S. cerevisiae deletion strains, locus YPL240C, strain hsp82, stronger effect = lower value 1.02 | S. cerevisiae deletion strains, locus YPL241C, strain CIN2, stronger effect = lower value 1.04 | S. cerevisiae deletion strains, locus YPL256C, strain CLN2, stronger effect = lower value 1.01 | S. cerevisiae deletion strains, locus YPR119W, strain clb2, stronger effect = lower value 0.989 | S. cerevisiae deletion strains, locus YPR141C, strain kar3, stronger effect = lower value 0.993 | S. cerevisiae deletion strains, locus YPR163C, strain tif3, stronger effect = lower value 0.995 | S. cerevisiae deletion strains, locus YPR167C, strain met16, stronger effect = lower value 0.978 | S. cerevisiae deletion strains, strain wtn01, stronger effect = lower value 0.989 | S. cerevisiae strains, strain wild type, stronger effect = lower value 0.992
